According to PubChem BioAssay (Tox21):
Results filed as inconclusive are left out. Activity calls are given as the source filed them. Unless noted, calls come from the whole dose curve; as a rule, active = well fitted curve in the direction sought with a large enough effect in the repeat runs; inconclusive = weak or mixed curves; inactive = no such curve, though single readings can be large; an effect the other way counts as inactive or inconclusive.

Experiments:
[1] = qHTS assay to identify small molecule agonists of the hypoxia (HIF-1) signaling pathway - cell viability counter screen (AID 1224844; calls by dose curve; note: nearly all actives have a fitted effect of over 50% in size)
Outline: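 Same wells as the HIF-1 reporter screen; ME-180 cells carrying HRE-bla, 17 hr treatment at 37C; CellTiter-Glo luminescence read after 30 min at room temperature.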

[2] = qHTS assay to identify small molecule agonists of H2AX (AID 1224845; active = well fitted activation curve with a large enough effect in the signal ratio in the repeat runs, not every such curve was filed as active; the % refers to the signal ratio)
Outline: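 Wild-type CHO-K1 cells, plated overnight, exposed 3hr at 37C to 15 concentrations (0.76% DMSO final). Lysed, then HTRF anti-pH2AX (S139) cryptate and anti-H2AX-d2 antibodies, 24 hr room temperature; 665/620 nm emission read.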

[3] = qHTS assay to identify small molecule agonists of the hypoxia (HIF-1) signaling pathway (AID 1224846; active = well fitted activation curve with a large enough effect in the signal ratio in the repeat runs, not every such curve was filed as active; the % refers to the signal ratio)
Outline: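 In ME-180 cells bearing an HRE-bla construct, 17 h treatment with DMSO-dissolved compounds at 37C was followed by CCF4-AM loading to quantify reporter induction.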

[4] = qHTS assay to identify small molecule agonists of H2AX - cell viability counter screen (AID 1224847; calls by dose curve; note: top concentration of the series differs between compounds; nearly all actives have a fitted effect of over 30% in size)
Outline: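 CHO-K1 cells plated overnight at 37C, then exposed 3 h at 37C to compounds at 15 concentrations (0.76% DMSO final). Viability by CellTiter-Glo luminescence after 30 min at room temperature.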

[5] = qHTS assay to identify small molecule agonists of the estrogen related receptor (ERR) signaling pathway from Tox21 library (AID 1224849; calls by dose curve; note: nearly all actives have a fitted effect of over 15% in size); settings: ERR reporter cell line, ONE-Glo luciferase, 18 h; at 92.4 µM (top of the series) unless noted
Outline: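 Reporter cells (ERR, NTP source) treated with Tox21 10K compounds 18 h, 37 C. Readout: ONE-Glo luminescence, 30 min RT.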

[6] = qHTS RealTime-Glo MT Cell Viability Assay in HepG2 cells - 24 hour (AID 1224867); note: nearly all actives have a fitted effect of over 50% in size
Outline: (§1)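 HepG2 suspension premixed with RealTime-Glo reagents is plated at 600 cells per well and left 5 h at 37 C/5% CO2. Compounds in DMSO then go in, and bioluminescence reflecting viable cell number is recorded over 40 h.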

[7] = qHTS RealTime-Glo MT Cell Viability Assay in HEK293 cells - 32 hour (AID 1224868); note: top concentration of the series differs between compounds; nearly all actives have a fitted effect of over 50% in size
Outline: (§2)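 Reads taken at 0, 8, 16, 24, 32 and 40 h from the same wells. HEK293 cells (600/well) carried RealTime-Glo reagents from seeding, with compound added after a 5 h settle at 37 C.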

[8] = A CellTox Green Cytotoxicity Assay to monitor cytotoxicity in HEK293 cells - 0 hour (AID 1224869); note: nearly all actives have a fitted effect of over 50% in size
Outline: (§3)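 Homogeneous no-lysis format: HEK293 cell suspension mixed with CellTox Green reagent, seeded, incubated 5 h at 37 C/5% CO2, then dosed by pintool with compound in DMSO.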

[9] = qHTS RealTime-Glo MT Cell Viability Assay in HepG2 cells - 40 hour (AID 1224870); note: nearly all actives have a fitted effect of over 50% in size
Outline: (§4)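 HepG2 cells (600/well) mixed with RealTime-Glo MT reagent, settled 5 h at 37 C/5% CO2 before compound addition. Nonlytic NanoLuc luminescence from viable-cell prosubstrate reduction read repeatedly during 40 h treatment at 37 C.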

[10] = A CellTox Green Cytotoxicity Assay to monitor cytotoxicity in HEK293 cells - 40 hour (AID 1224871); note: nearly all actives have a fitted effect of over 45% in size
Outline: as §3

[11] = qHTS RealTime-Glo MT Cell Viability Assay in HepG2 cells - 8 hour (AID 1224873); note: nearly all actives have a fitted effect of over 55% in size
Outline: as §4

[12] = qHTS RealTime-Glo MT Cell Viability Assay in HEK293 cells - 40 hour (AID 1224874); settings: RealTime-Glo luminescence; max response: stronger effect = lower value; note: nearly all actives have a fitted effect of over 50% in size
Outline: (§5)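 Measured as luminescence from the same continuously cultured HEK293 wells at successive time points (0, 8, 16, 24, 32, 40 h) after compound addition. Reagent present from seeding; dosing at 5 h; incubation 37 C.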

[13] = A CellTox Green Cytotoxicity Assay to monitor cytotoxicity in HEK293 cells - 24 hour (AID 1224875); note: nearly all actives have a fitted effect of over 45% in size
Outline: as §3

[14] = A CellTox Green Cytotoxicity Assay to monitor cytotoxicity in HepG2 cells - 16 hour (AID 1224876); note: nearly all actives have a fitted effect of over 45% in size
Outline: (§6)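 Fluorescent DNA-binding dye, 600 HepG2 cells/well, 5 h preincubation then compound in DMSO; same plates read at 0–40 h, 37 C.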

[15] = qHTS RealTime-Glo MT Cell Viability Assay in HepG2 cells - 32 hour (AID 1224877); note: nearly all actives have a fitted effect of over 55% in size
Outline: as §1

[16] = A CellTox Green Cytotoxicity Assay to monitor cytotoxicity in HepG2 cells - 24 hour (AID 1224878); note: nearly all actives have a fitted effect of over 45% in size
Outline: as §6

[17] = A CellTox Green Cytotoxicity Assay to monitor cytotoxicity in HepG2 cells - 40 hour (AID 1224879); note: nearly all actives have a fitted effect of over 40% in size
Outline: as §6

[18] = qHTS RealTime-Glo MT Cell Viability Assay in HEK293 cells - 0 hour (AID 1224880)
Outline: as §5

[19] = qHTS assay to identify small molecule antagonists of the estrogen related receptor (ERR) signaling pathway from Tox21 library (AID 1224848); note: nearly all actives have a fitted effect of over 50% in size
Outline: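 Compounds dissolved in DMSO are pin-transferred onto ERR reporter cells (2,000 per well) that have settled for 6 h at 37 C. Plates then incubate 18 h at 37 C before ONE-Glo luciferase reagent and a luminescence read 30 min later.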

[20] = qHTS RealTime-Glo MT Cell Viability Assay in HEK293 cells - 16 hour (AID 1224872)
Outline: as §2
% is set by controls: 0 for no effect and ±100 for the full control effect.

Cl/C(=C\n1cncn1)c1ccc(Cl)cc1Cl
inactive: Potency [1] | Potency [2] | outcome [3] | Potency [4] | activity change, positive = activation [5] -21.8% [at 42.5 µM] | Potency [6] | Potency [7] | Potency [8] | Potency [9] | Potency [10] | Potency [11] | max response [12] -23.8% | Potency [13] | Potency [14] | Potency [15] | Potency [16] | Potency [17] | Potency [18]

CCCCOC(=O)/C=C\C(=O)OCCCC
inactive: Potency [1] | Potency [2] | outcome [3] | Potency [4] | Potency [19] | activity change, positive = activation [5] -7.95% | Potency [6] | Potency [8] | Potency [9] | Potency [11] | max response [12] -0.0674% | Potency [13] | Potency [14] | Potency [15] | Potency [16] | Potency [17] | Potency [18]

COc1ccc(C(C)=O)cc1
inactive: Potency [1] | Potency [2] | outcome [3] | Potency [4] | Potency [6] | Potency [7] | Potency [8] | Potency [9] | Potency [10] | Potency [20] | Potency [11] | max response [12] 21.1% | Potency [13] | Potency [14] | Potency [15] | Potency [16] | Potency [17] | Potency [18]

CC(C)(C)c1ccc(S)cc1
inactive: Potency [1] | Potency [2] | outcome [3] | Potency [4] | Potency [6] | Potency [7] | Potency [8] | Potency [9] | Potency [10] | Potency [20] | Potency [11] | max response [12] -0.358% | Potency [13] | Potency [14] | Potency [15] | Potency [16] | Potency [17] | Potency [18]

CCCCCCCCCC(=O)OCC
inactive: Potency [1] | Potency [2] | outcome [3] | Potency [4] | Potency [6] | Potency [7] | Potency [8] | Potency [9] | Potency [10] | Potency [20] | Potency [11] | max response [12] -6.56% | Potency [13] | Potency [14] | Potency [15] | Potency [16] | Potency [17] | Potency [18]

O=C1CCCCCO1
inactive: Potency [1] | Potency [2] | outcome [3] | Potency [4] | Potency [6] | Potency [7] | Potency [8] | Potency [9] | Potency [10] | Potency [20] | Potency [11] | max response [12] 10.5% | Potency [13] | Potency [14] | Potency [15] | Potency [16] | Potency [17]

CC1=CC(=O)/C(=C(/C)O)C(=O)O1
inactive: Potency [1] | Potency [2] | outcome [3] | Potency [4] | Potency [6] | Potency [7] | Potency [8] | Potency [9] | Potency [10] | Potency [20] | Potency [11] | max response [12] 16.6% | Potency [13] | Potency [14] | Potency [15] | Potency [16] | Potency [17] | Potency [18]
